Screening data (PubChem)
Only some compounds are listed: those with a hit (about 27% of all), similar ones and a draw of the others.
sEH inh: soluble epoxide hydrolase inhibitors, primary screen, biochemical, human sEH; Bifunctional epoxide hydrolase 2 (Homo sapiens), P34913; recombinant human sEH enzymatic activity assay; inhibition, % at 2 µM; 91,000 tested, 0.34% active; AID 707, 2007; in the data active = inhibition above about 80%
CYP2C19 inhib: blockers of cytochrome P450 2C19 activity – biochemical, luminescence, ADME assay, primary screen | CYP2C19 Supersomes, luciferin-H EGE luminescence, 30 min | inhibition, % at 5 µM | 96,000 tested, 21% active | AID 778, 2007;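 active = CYP2C19 inhibition above a set limit at 5 µM in the primary screen, cut at about 50% in these data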
Target sequence (P33261 whole entry, looked up): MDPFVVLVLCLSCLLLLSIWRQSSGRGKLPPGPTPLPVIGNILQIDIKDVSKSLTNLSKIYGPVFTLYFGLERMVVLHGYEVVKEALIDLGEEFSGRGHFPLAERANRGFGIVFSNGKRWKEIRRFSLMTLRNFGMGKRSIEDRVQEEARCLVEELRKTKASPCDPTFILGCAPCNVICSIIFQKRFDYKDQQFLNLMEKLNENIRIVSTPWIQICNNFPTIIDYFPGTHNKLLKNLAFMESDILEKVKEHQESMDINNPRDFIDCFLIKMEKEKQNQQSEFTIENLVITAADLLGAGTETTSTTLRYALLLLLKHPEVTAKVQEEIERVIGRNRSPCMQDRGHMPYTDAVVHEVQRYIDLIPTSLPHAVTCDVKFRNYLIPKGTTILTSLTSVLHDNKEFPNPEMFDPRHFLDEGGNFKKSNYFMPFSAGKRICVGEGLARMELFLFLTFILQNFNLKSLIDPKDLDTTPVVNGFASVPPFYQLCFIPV
CYP2C19 activ: human CYP2C19 activators, primary screen, biochemical, luminescence; activation factor at 5 µM; 96,000 tested, under 10 active; Cytochrome P450 2C19 (Homo sapiens), P33261; recombinant CYP2C19, luciferin-H EGE luminescence; active compounds read high; 0 = fully inhibited enzyme, 1 = untreated enzyme;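 active = activation factor of at least 2 at 5 µM in the primary screen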
CYP2C9 inh: blockers of cytochrome P450 2C9 activity – biochemical, luminescence, ADME assay, primary screen; CYP2C9 Supersomes, luciferin-H conversion; inhibition, % at 5 µM; 96,000 tested, 20% active; AID 777, 2007;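 active = blocking of liver enzyme CYP2C9 beyond about 50% at 5 µM, limit read from the data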
CYP2C9 activ: human CYP2C9 activators, primary screen, biochemical, luminescence | Cytochrome P450 2C9 (Homo sapiens), P11712 | recombinant CYP2C9, luciferin-H conversion; active compounds read high; factor 1 = untreated enzyme, 0 = blocked | activation factor at 5 µM | 96,000 tested, 1.4% active | AID 1024, 2008;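 active = activation factor of 2 or more for CYP2C9 at a 5 µM dose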
sEH activator: soluble epoxide hydrolase activators, primary screen, biochemical, human sEH | 91,000 tested, 0.04% active | Bifunctional epoxide hydrolase 2 (Homo sapiens), P34913 | AID 717, 2007 | purified human sEH enzymatic activity, activator screen | activation, % at 2 µM; in the data active = activation above about 37%
A number is an active result; i = inactive; nt = no result shown.

SMILES	sEH inh	CYP2C19 inhib	CYP2C19 activ	CYP2C9 inh	CYP2C9 activ	sEH activator
FC(F)(F)c1nnc(-c2ccccc2)nc1Oc1ccc(Cl)cc1Cl	i	60.9	i	i	i	i
COc1ccccc1CNC(=O)c1cnccn1	i	i	i	i	i	i
CCCN1C(=O)C(O)(CC(=O)c2ccc3c(c2)OCCO3)c2ccccc21 (stereo unspecified)	i	76	i	i	i	i
N#CC1=C2SCC(O)(c3ccccc3)N2C(=O)CC1c1ccccc1F (stereo unspecified)	i	100.3	i	98.6	i	i
CCOc1ccccc1Cn1c(=O)oc2ccc(C)cc21	i	nt	nt	nt	nt	i
Cc1cccc(N=C(N2CCOCC2)P(=O)(N2CCOCC2)N2CCOCC2)c1	i	i	i	i	i	i
O=C(O)/C=C\C(=O)Nc1ccccc1C(=O)N1CCN(c2ccc(Cl)cc2)CC1	i	i	i	58.0	i	i
CC1CCN(CCCNC(=O)c2ccc(CSCc3cccc(Cl)c3)o2)CC1	i	i	i	i	i	i
CCOc1ccc(NC(=O)C2CC(=O)N(c3cc(C)cc(C)c3)C2)cc1 (stereo unspecified)	i	i	i	i	i	i
Cc1cccc(OCC(=O)Nc2ccc(C(=O)NCc3cccnc3)cc2)c1	i	52.8	i	i	i	i
COc1ccc(C2C(C#N)=C(N)Oc3n[nH]c(C)c32)cc1Cn1nc(C)c([N+](=O)[O-])c1C (stereo unspecified)	i	56	i	54	i	i
Cc1ccc(NC2=C(N3CCOCC3)C(=O)c3ccccc3C2=O)cc1	i	i	i	56.9	i	i
COc1ccc(OC)c(Nc2nc(-c3sc(N)nc3C)cs2)c1	i	53	i	73	i	i
Cc1cc(O)ccc1C1(c2ccc(O)cc2C)OC(=O)c2ccccc21	i	nt	nt	nt	nt	i
O=S(=O)(c1ccc(F)cc1)N(CCO)CC(O)Cn1c2ccccc2c2ccccc21 (stereo unspecified)	i	96.6	i	57.0	i	i
Cc1ccc(CC2CC(=O)N(c3ccc(Cl)cn3)C2=O)cc1 (stereo unspecified)	i	58	i	i	i	i
CC(=O)Cc1nsc(NC(=O)c2cn(-c3ccccc3)nc2-c2ccc(Br)cc2)n1	i	i	i	i	i	i
Cc1ccc(S(=O)(=O)N2CC(=O)Nc3ccccc32)cc1	i	i	i	i	i	i
CCOC(=O)N1CCN(Cc2c(F)cccc2F)CC1	i	76.3	i	i	i	i
CCOC(=O)C1=C(c2ccccc2)NC(SCC(=O)Nc2ccccc2C)=C(C#N)C1c1ccco1 (stereo unspecified)	i	57	i	75	i	i
CS(=O)(=O)N1CCN(C(=O)c2csc3ccccc23)CC1	i	i	i	i	i	i
Cc1ccc(C)c(OCCCCCn2ccnc2)c1	i	100	i	100	i	i
CCC(=O)c1cc(-c2nc3ccccc3n2C)n(C)c1	i	56	i	65	i	i
COc1ccccc1CC(=O)Nc1cc(Cl)ccc1O	i	51	i	i	i	i
COC(=O)C1=C(C)NC(=O)/C1=C\c1cccs1	i	i	i	57.2	i	i
SMILES	sEH inh	CYP2C19 inhib	CYP2C19 activ	CYP2C9 inh	CYP2C9 activ	sEH activator
Cc1ccccc1NC(=O)CSc1nc2cc3c(cc2cc1C)CCC3	i	i	i	52	i	i
CC1CN(C(=O)/C=C/c2cccc([N+](=O)[O-])c2)CC(C)O1 (stereo unspecified)	i	nt	nt	nt	nt	i
CCn1c(NC(=O)c2cccs2)nc2ccccc21	i	i	i	i	i	i
CC(=O)c1cc2c(cc1NS(=O)(=O)c1ccc3c(c1)OCCO3)OCO2	i	99	i	i	i	i
Cc1ccc(OCCn2cc(C(=S)N3CCCC3)c3ccccc32)cc1C	i	67.1	i	63.2	i	i
Cc1cccc(-n2ncc3c(NCCc4ccc(S(N)(=O)=O)cc4)ncnc32)c1	nt	92	i	96	i	nt
CC(NC(=O)c1cccc(C(F)(F)F)c1)C1CCCO1 (stereo unspecified)	i	i	i	i	i	i
COC(=O)Cc1csc(N)n1	i	i	i	i	i	i
CCN(CC)S(=O)(=O)c1cccc(-c2nnc(SC(C)C#N)n2Cc2ccccc2)c1 (stereo unspecified)	nt	60.8	i	63.5	i	nt
Cc1cc(=O)[nH]c(SCc2cccc(Br)c2)n1	i	i	i	74	i	i
COCCn1c(SCc2nc3ccccc3c(=O)[nH]2)nnc1-c1ccncc1	i	52	i	i	i	i
